Source: PubChem
esBAF inh: blocks esBAF chromatin remodeling in mouse ES cells. reporter increase, % at 12.5 µM. Bmi1-luciferase knock-in reporter, 24 h; 100% = twice the neutral-well signal. AID 602393. actives 2% (n = 350,000); in the data active = activation above about 40%; inconclusive = no clear call, values can overlap the other calls;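 note: a rise in the Bmi1 reporter signal indicates esBAF inhibition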
697 NFkB inh: inhibitors of the PMA/ionomycin-induced NF-kB reporter in 697 B cells. 697 B-cell NF-kB luciferase reporter, 16 h. inhibition, % at 4 µM. actives 0.33% (n = 330,000). AID 435022; in the data active = inhibition above about 35%
SMARCA2 activ: activators of SMARCA2 function. AID 652017. activation, % at 9.1 µM. MG213 cells, MMTV-luciferase reporter, dexamethasone, overnight. actives 1% (n = 370,000); in the data active = activation above about 7.8%
Jurkat NFkB inh: inhibitors of the PMA/ionomycin-induced NF-kB reporter in Jurkat cells | PMA/ionomycin-induced NF-kB luciferase reporter, luminescence | inhibition, % at 4 µM | actives 0.53% (n = 330,000); in the data active = inhibition above about 50%
Gli-Sufu antag: Gli-Sufu pathway antagonism; Sufu-KO-LIGHT fibroblasts, Gli luciferase reporter luminescence; inhibition, % at 5 µM; actives 0.74% (n = 340,000); AID 588413;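 active = inhibition above about 55%, limit read from the data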
Gli antag conf: confirmation of Gli-SUFU pathway antagonists. inhibition, % at 5 µM. shares compounds with Gli-Sufu antag. Sufu-KO-LIGHT cells, Gli luciferase reporter, luminescence. actives 40% (n = 2,500);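 active = mean inhibition at 5 µM reaching about 45%, limit read from the data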
Gli cytotox: cytotoxic in Gli-SUFU antagonist counter-screen. cytotoxicity, % at 5 µM. shares compounds with Gli-Sufu antag. AID 651994. Sufu-KO-LIGHT cells cytotoxicity, ATP luminescence. actives 32% (n = 2,500);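 active = mean cytotoxicity at 5 µM above about 25%, limit read from the data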;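 note: cells exposed to compound overnight for roughly 16 to 18 hours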
Wnt3a cs: Wnt3a reporter inhibition counter-screen | inhibition, % at 6.25 µM | Wnt-LIGHT cells, Wnt3a-driven luciferase reporter, luminescence | shares compounds with Gli-Sufu antag | AID 651995 | actives 20% (n = 2,500);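 active = mean inhibition above about 25%, limit read from the data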
esBAF Ring1 qPCR: esBAF inhibition confirmed by Ring1 de-repression; shares compounds with esBAF inh; mouse ESC E14, Ring1 mRNA RT-qPCR fold change; fold change at 33 µM; 550 tested, under 10 active; AID 743176;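 active = Ring1 gene expression raised more than 2-fold over untreated cells in both replicates at either tested dose; inconclusive = only one replicate above 2-fold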;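 note: Ring1 transcript normalised to actin housekeeping signal by TaqMan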
Fgf4 repress: confirmation of esBAF inhibitors: Fgf4 repression in mouse ESCs; shares compounds with esBAF inh; mouse ESC E14, Fgf4 mRNA qPCR fold change; stronger effect = lower value; Fgf4 expression fold change at 33 µM; actives 4% (n = 550); AID 743177;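 active = Fgf4 expression under 0.8 fold of control in both repeat measurements at one or both tested doses; inconclusive = under 0.8 fold in just a single repeat measurement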;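 note: Fgf4 transcript normalised to actin in duplex TaqMan qPCR; cells exposed to compound for 24 h before lysis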
esBAF Bmi1 qPCR: confirmation of esBAF inhibitors: Bmi1 de-repression in mouse ESCs; shares compounds with esBAF inh; mouse ESE14 ES cells, Bmi1 mRNA qPCR fold; stronger effect = higher value; fold change at 33 µM; 550 tested, under 10 active; AID 743180;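 active = Bmi1 expression fold change above 6 at either tested concentration, seen in replicate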;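 note: higher fold means more Bmi1 de-repression and stronger esBAF inhibition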
A549 cytotox: A549 cell cytotoxicity; shares compounds with esBAF inh; plate reader; cell viability change % (negative = cytotoxic), % at 25 µM, hits read low; 550 tested, under 10 active; call rule not given here
HepG2 tox SP: cytotoxicity in HepG2 cells | shares compounds with esBAF inh | plate reader; stronger effect = lower value | activity change, negative = inhibition, % at 25 µM | actives 4% (n = 550) | AID 743189; in the data active = activity change below about -50%
HEK293 tox SP: cytotoxicity in HEK293 cells. shares compounds with esBAF inh. plate reader. activity change, negative = inhibition, % at 25 µM, hits read low. actives 3% (n = 550). AID 743190; in the data active = activity change below about -38%, passing the limit was not always enough
SMARCA2 act conf: SMARCA2 activation, confirmation screen; shares compounds with SMARCA2 activ; MG213 cells, MMTV-luciferase with dexamethasone, luminescence, overnight; MG213 cells expressing E1A, Rb sequestered; DMSO wells 0%, reference activator 100%; activation, % at 9.1 µM; actives 30% (n = 3,500);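 active = activation above its plate's cutoff, the mean activation of tested wells plus 3 SD, cut at about 7.9% in these data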
VP16 Luc act: activates GAL4-VP16 luciferase, flagging SMARCA2 activator hits. shares compounds with SMARCA2 activ. HEK293 GAL4-VP16 pG5luc reporter, luciferase luminescence; scaled: DMSO wells 0%, SAHA wells 100%. activation, % at 9.1 µM. actives 41% (n = 3,500). AID 686939;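 active = activation above the solvent-only control well mean plus 3 SD, averaged across control plates, cut at about 5.2% in these data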
Hits are given with their value; - = inactive; ? = inconclusive; . = no result shown. This is a sample that favours compounds with a hit; in the whole collection about 3.3% have one here.

SMILES | esBAF inh | 697 NFkB inh | SMARCA2 activ | Jurkat NFkB inh | Gli-Sufu antag | esBAF Ring1 qPCR | Fgf4 repress | esBAF Bmi1 qPCR | A549 cytotox | HepG2 tox SP | HEK293 tox SP | others
C[C@H](CO)N1C[C@H](C)[C@H](CN(C)S(=O)(=O)c2ccc(F)cc2)Oc2ccc(NS(=O)(=O)c3cccs3)cc2CC1=O | - | . | . | . | . | . | . | . | . | . | .
O=C1N=C(c2ccccc2)S/C1=C\c1cccs1 | . | - | - | - | - | . | . | . | . | . | .
Oc1cccc(C=NNc2ccccn2)c1 | 76 | . | - | . | - | - | - | - | - | - | -
O=C(NCCc1ccc(F)cc1)c1ccc2c(=O)n3c(nc2c1)CCC3 | 54 | - | - | - | 96 | - | - | - | - | - | - | Gli antag conf=-;Gli cytotox=-;Wnt3a cs=-
Clc1ccc(-c2nc(-c3ccccn3)no2)cc1Cl | - | - | - | - | - | . | . | . | . | . | .
COc1cc(Nc2c3ccccc3nc3ccccc23)cc(OC)c1OC | - | - | 8.2 | - | 61 | . | . | . | . | . | . | Gli antag conf=-;Gli cytotox=-;Wnt3a cs=-;SMARCA2 act conf=31;VP16 Luc act=-
CCOC(CN=c1nc(N(C)C)ss1)OCC | . | . | 14 | . | 84 | . | . | . | . | . | . | Gli antag conf=62;Gli cytotox=30;Wnt3a cs=-;SMARCA2 act conf=-;VP16 Luc act=5.7
Cc1cc(=O)oc2cc(NC(=O)c3cccc(F)c3)ccc12 | 68 | - | - | - | - | - | - | - | - | - | -
O=C(Nc1ccccc1Cl)c1cc(=O)c2ccccc2o1 | 73 | - | - | - | - | - | - | - | - | - | -
c1ccc(CCNc2ccc3c(c2)Cc2ccccc2-3)nc1 | 82 | . | - | . | - | - | ? | - | - | - | -
COc1ccc(CCn2nnc3ccccc3c2=O)cc1OC | 61 | . | - | . | . | - | - | - | - | - | -
C[C@@H]1CN([C@H](C)CO)C(=O)c2cccc(NC(=O)c3nc4ccccc4s3)c2O[C@@H]1CN(C)C(=O)Nc1cccc2ccccc12 | - | . | . | . | . | . | . | . | . | . | .
COc1ccc(NC(=O)c2ccc3ccccc3c2OC)cc1 | 75 | - | - | - | - | - | - | - | - | - | -
Cc1cc(NC(=O)CSc2nc3c(sc4ccccc43)c(=O)n2CCc2ccccc2)n[nH]1 | - | - | - | - | - | . | . | . | . | . | .
CCn1c(COc2ccccc2C)nc2ccccc21 | 65 | - | - | - | - | - | - | - | - | - | -
C[C@@H]1CN([C@H](C)CO)C(=O)c2cc(NC(=O)Nc3ccc(C(F)(F)F)cc3)ccc2O[C@@H](C)CCCCO[C@H]1CN(C)C(=O)c1ccccc1 | - | . | . | . | . | . | . | . | . | . | .
CCOC(=O)C1CCN(c2cc3c(cc2NC(=O)c2cc(OC)ccc2Br)n(C)c(=O)n3C)CC1 | - | - | - | - | - | . | . | . | . | . | . | Gli antag conf=-;Gli cytotox=-;Wnt3a cs=-
CN(C)S(=O)(=O)c1cccc(C(=O)Nc2ccc(Cl)cn2)c1 | 63 | - | - | - | - | - | - | - | - | - | -
Cn1ccc(C(=O)N/N=C/c2c[nH]c3ccccc23)n1 | - | - | 16 | - | 97 | . | . | . | . | . | . | Gli antag conf=-;Gli cytotox=-;Wnt3a cs=-;SMARCA2 act conf=8.0;VP16 Luc act=-
O=C(Nc1cccc(F)c1)c1c(O)c2ccccc2[nH]c1=O | 80 | - | - | - | - | - | - | - | - | - | -
COc1ccc(NC(=O)N(C)C[C@@H]2OCCCC[C@H](C)Oc3ccc(NS(=O)(=O)c4c(C)noc4C)cc3C(=O)N([C@H](C)CO)C[C@@H]2C)cc1 | - | . | . | . | . | . | . | . | . | . | .
COc1ccc(-c2nc(CS(=O)(=O)CC(=O)NCCCN3CCN(C)CC3)c(C)o2)cc1 | - | - | - | - | - | . | . | . | . | . | . | Gli antag conf=-;Gli cytotox=-;Wnt3a cs=-
O=C(O)c1ccc(-c2ccc(O)c(F)c2)cc1 | - | - | - | - | - | . | . | . | . | . | . | Gli antag conf=-;Gli cytotox=-;Wnt3a cs=-
Cc1ccccc1-c1nnc(-c2cccc3ccccc23)o1 | 71.1 | . | - | . | - | - | - | - | - | - | -
COc1cc(C(=O)NCc2ccc(-c3nc4ccccc4s3)cc2)cc(OC)c1OC | . | - | - | - | - | . | . | . | . | . | .
SMILES | esBAF inh | 697 NFkB inh | SMARCA2 activ | Jurkat NFkB inh | Gli-Sufu antag | esBAF Ring1 qPCR | Fgf4 repress | esBAF Bmi1 qPCR | A549 cytotox | HepG2 tox SP | HEK293 tox SP | others
CCCC1=Nc2cc(C(=O)N3CCCC3)ccc2Sc2ccc(C)cc21 | - | - | - | - | - | . | . | . | . | . | . | Gli antag conf=-;Gli cytotox=-;Wnt3a cs=-
COc1ccc(Cl)cc1C(=O)NNC(=O)CSc1nnc2ccccn12 | - | - | - | - | - | . | . | . | . | . | . | Gli antag conf=-;Gli cytotox=-;Wnt3a cs=-
O=C(NC1CCCCC1)c1ccc(-c2ccccc2)cc1 | 70 | - | - | - | - | - | - | - | - | - | -
CNc1ccccc(-c2ccc3ccccc3n2)c1=O | - | - | 15 | - | - | . | . | . | . | . | . | Gli antag conf=-;Gli cytotox=-;Wnt3a cs=-;SMARCA2 act conf=-;VP16 Luc act=5.2
COc1ccccc1N(C)S(=O)(=O)c1ccc(C(=O)NCc2ccccc2CN2CCCC2)cc1 | - | . | - | . | - | . | . | . | . | . | . | Gli antag conf=-;Gli cytotox=-;Wnt3a cs=-
COc1ccc2c(c1)CC/C(=C/c1ccccn1)C2=O | 68 | - | - | - | - | - | 0.37 | - | - | - | -
S=C(Nc1ccccn1)Nc1ccccc1Cl | . | - | - | - | - | . | . | . | . | . | .
COc1cc(C(=O)Oc2ccccc2/C=N/NC(=O)c2ccc(Cl)cc2Cl)cc(OC)c1OC | 47 | - | - | - | - | - | - | 8.4 | - | - | -
Cc1ccc(C(=O)Nc2ccc3nc(C)sc3c2)o1 | ? | . | - | . | . | . | . | . | . | . | .
COc1ccc(N(C(=O)c2ccco2)C(C(=O)NC2CCCCC2)c2cccs2)cc1OC (configuration not stated) | - | - | - | - | - | . | . | . | . | . | .
O=c1c2c3c(sc2nc2n1CCCCC2)CCC3 | - | - | - | - | - | . | . | . | . | . | .
